# Measured values taken from the supplement of paper PMC7765376.
# Counter-ions that a name gives are not always drawn. The full ranking holds about 1,500 compounds; the median of “Excess HSA synergy score (sum over dose matrix of excess over highest single agent)” is about 43, and the lowest 2% start at about -900. Many of the other results were omitted from the sample, so the lowest values are more common in it than they were.
# Test system: PEO-1
# Assay: Excess HSA synergy score (sum over dose matrix of excess over highest single agent) (score (summed % response)); higher = less synergy / more antagonism (negative = synergy)
# Conditions: 72 h, read-out: viability/apoptosis luminescence (CellTiter-Glo or Caspase3-Glo / not stated per table)
# [1] = matrix design: 6x6, 5-fold dilutions (primary screen)
# [2] = matrix design: 10x10, 9-step dilutions (confirmatory)
smiles,measurement,setting,value
Cc1cnc(Nc2ccc(F)cc2Cl)nc1-c1c[nH]c(C(=O)N[C@H](CO)c2cccc(Cl)c2)c1 + CC[C@H](NC(=O)[C@H](C)NC)C(=O)N1C[C@@H](O)C[C@H]1Cc1c(-c2[nH]c3cc(F)ccc3c2C[C@@H]2C[C@H](O)CN2C(=O)[C@H](CC)NC(=O)[C@H](C)NC)[nH]c2cc(F)ccc12 [Birinapant],Excess HSA synergy score,[1],192
O=C(/C=C/c1cccnc1)NCCCCC1CCN(C(=O)c2ccccc2)CC1 [Daporinad] + CC[C@H](NC(=O)[C@H](C)NC)C(=O)N1C[C@@H](O)C[C@H]1Cc1c(-c2[nH]c3cc(F)ccc3c2C[C@@H]2C[C@H](O)CN2C(=O)[C@H](CC)NC(=O)[C@H](C)NC)[nH]c2cc(F)ccc12 [Birinapant],Excess HSA synergy score,[1],312
O=C(c1ccc(F)c(F)c1Nc1ccc(I)cc1F)N1CC(O)([C@@H]2CCCCN2)C1 [Cobimetinib] + CC[C@H](NC(=O)[C@H](C)NC)C(=O)N1C[C@@H](O)C[C@H]1Cc1c(-c2[nH]c3cc(F)ccc3c2C[C@@H]2C[C@H](O)CN2C(=O)[C@H](CC)NC(=O)[C@H](C)NC)[nH]c2cc(F)ccc12 [Birinapant],Excess HSA synergy score,[1],148
Nc1ccn([C@@H]2O[C@H](CO)[C@@H](O)C2(F)F)c(=O)n1 [Gemcitabine] + CC[C@H](NC(=O)[C@H](C)NC)C(=O)N1C[C@@H](O)C[C@H]1Cc1c(-c2[nH]c3cc(F)ccc3c2C[C@@H]2C[C@H](O)CN2C(=O)[C@H](CC)NC(=O)[C@H](C)NC)[nH]c2cc(F)ccc12 [Birinapant],Excess HSA synergy score,[1],-59.3
same,Excess HSA synergy score,[2],-1130
CC(C)(C(=O)NCC(F)(F)C(F)(F)F)C(=O)N[C@@H]1C(=O)Nc2ccccc2-c2ccccc21 + CC[C@H](NC(=O)[C@H](C)NC)C(=O)N1C[C@@H](O)C[C@H]1Cc1c(-c2[nH]c3cc(F)ccc3c2C[C@@H]2C[C@H](O)CN2C(=O)[C@H](CC)NC(=O)[C@H](C)NC)[nH]c2cc(F)ccc12 [Birinapant],Excess HSA synergy score,[1],-141
Nc1ccn([C@@H]2O[C@H](CO)[C@@H](O)[C@@H]2O)c(=O)n1 [Cytarabine] + CC[C@H](NC(=O)[C@H](C)NC)C(=O)N1C[C@@H](O)C[C@H]1Cc1c(-c2[nH]c3cc(F)ccc3c2C[C@@H]2C[C@H](O)CN2C(=O)[C@H](CC)NC(=O)[C@H](C)NC)[nH]c2cc(F)ccc12 [Birinapant],Excess HSA synergy score,[1],-388
same,Excess HSA synergy score,[2],-1320
N#CC(c1ccnc(NCCc2cccnc2)n1)c1nc2ccccc2s1 (stereo not drawn) [JNK Inhibitor V] + CC[C@H](NC(=O)[C@H](C)NC)C(=O)N1C[C@@H](O)C[C@H]1Cc1c(-c2[nH]c3cc(F)ccc3c2C[C@@H]2C[C@H](O)CN2C(=O)[C@H](CC)NC(=O)[C@H](C)NC)[nH]c2cc(F)ccc12 [Birinapant],Excess HSA synergy score,[1],-67.5
Nc1ncn([C@@H]2O[C@H](CO)[C@@H](O)[C@H]2O)c(=O)n1 [5-Azacitidine] + CC[C@H](NC(=O)[C@H](C)NC)C(=O)N1C[C@@H](O)C[C@H]1Cc1c(-c2[nH]c3cc(F)ccc3c2C[C@@H]2C[C@H](O)CN2C(=O)[C@H](CC)NC(=O)[C@H](C)NC)[nH]c2cc(F)ccc12 [Birinapant],Excess HSA synergy score,[1],-38.5
CN1CCN(c2cccc(Nc3nc4c(-c5ccc(S(C)(=O)=O)cc5)cccn4n3)c2)CC1 + CC[C@H](NC(=O)[C@H](C)NC)C(=O)N1C[C@@H](O)C[C@H]1Cc1c(-c2[nH]c3cc(F)ccc3c2C[C@@H]2C[C@H](O)CN2C(=O)[C@H](CC)NC(=O)[C@H](C)NC)[nH]c2cc(F)ccc12 [Birinapant],Excess HSA synergy score,[1],-105
C/C=C/C[C@@H](C)C(=O)[C@H]1C(=O)N[C@@H](C(C)C)C(=O)N(C)CC(=O)N(C)[C@@H](CC(C)C)C(=O)N[C@@H](C(C)C)C(=O)N(C)[C@@H](CC(C)C)C(=O)N[C@@H](C)C(=O)N[C@H](C)C(=O)N(C)[C@@H](CC(C)C)C(=O)N(C)[C@@H](CC(C)C)C(=O)N(C)[C@@H](C(C)C)C(=O)N1C [Valspodar] + CC[C@H](NC(=O)[C@H](C)NC)C(=O)N1C[C@@H](O)C[C@H]1Cc1c(-c2[nH]c3cc(F)ccc3c2C[C@@H]2C[C@H](O)CN2C(=O)[C@H](CC)NC(=O)[C@H](C)NC)[nH]c2cc(F)ccc12 [Birinapant],Excess HSA synergy score,[1],173
CC(=O)NCC(=O)N1[C@@H]2CC[C@H]1c1ccc(Nc3ncc(C(F)(F)F)c(NC4CCC4)n3)cc12 + CC[C@H](NC(=O)[C@H](C)NC)C(=O)N1C[C@@H](O)C[C@H]1Cc1c(-c2[nH]c3cc(F)ccc3c2C[C@@H]2C[C@H](O)CN2C(=O)[C@H](CC)NC(=O)[C@H](C)NC)[nH]c2cc(F)ccc12 [Birinapant],Excess HSA synergy score,[1],-154
COc1ccc(-c2cc3c(C)nc(N)nc3n([C@H]3CC[C@H](OCCO)CC3)c2=O)cn1 + CC[C@H](NC(=O)[C@H](C)NC)C(=O)N1C[C@@H](O)C[C@H]1Cc1c(-c2[nH]c3cc(F)ccc3c2C[C@@H]2C[C@H](O)CN2C(=O)[C@H](CC)NC(=O)[C@H](C)NC)[nH]c2cc(F)ccc12 [Birinapant],Excess HSA synergy score,[1],-32.5
Nc1ccccc1NC(=O)c1ccc(CNc2nccc(-c3cccnc3)n2)cc1 [Mocetinostat] + CC[C@H](NC(=O)[C@H](C)NC)C(=O)N1C[C@@H](O)C[C@H]1Cc1c(-c2[nH]c3cc(F)ccc3c2C[C@@H]2C[C@H](O)CN2C(=O)[C@H](CC)NC(=O)[C@H](C)NC)[nH]c2cc(F)ccc12 [Birinapant],Excess HSA synergy score,[1],-263
same,Excess HSA synergy score,[2],-1360
CCCCN1CCC(CNC(=O)c2c3n(c4ccccc24)CCCO3)CC1 [Piboserod hydrochloride] + CC[C@H](NC(=O)[C@H](C)NC)C(=O)N1C[C@@H](O)C[C@H]1Cc1c(-c2[nH]c3cc(F)ccc3c2C[C@@H]2C[C@H](O)CN2C(=O)[C@H](CC)NC(=O)[C@H](C)NC)[nH]c2cc(F)ccc12 [Birinapant],Excess HSA synergy score,[1],-0.918
Nc1ccn([C@@H]2CS[C@H](CO)O2)c(=O)n1 [Lamivudine] + CC[C@H](NC(=O)[C@H](C)NC)C(=O)N1C[C@@H](O)C[C@H]1Cc1c(-c2[nH]c3cc(F)ccc3c2C[C@@H]2C[C@H](O)CN2C(=O)[C@H](CC)NC(=O)[C@H](C)NC)[nH]c2cc(F)ccc12 [Birinapant],Excess HSA synergy score,[1],228
CCCCCCCCc1ccc(CCC(N)(CO)CO)cc1 [Fingolimod hydrochloride] + CC[C@H](NC(=O)[C@H](C)NC)C(=O)N1C[C@@H](O)C[C@H]1Cc1c(-c2[nH]c3cc(F)ccc3c2C[C@@H]2C[C@H](O)CN2C(=O)[C@H](CC)NC(=O)[C@H](C)NC)[nH]c2cc(F)ccc12 [Birinapant],Excess HSA synergy score,[1],-38.3
COc1ccc(-c2coc3cc(O)cc(O)c3c2=O)cc1 [Biochanin A] + CC[C@H](NC(=O)[C@H](C)NC)C(=O)N1C[C@@H](O)C[C@H]1Cc1c(-c2[nH]c3cc(F)ccc3c2C[C@@H]2C[C@H](O)CN2C(=O)[C@H](CC)NC(=O)[C@H](C)NC)[nH]c2cc(F)ccc12 [Birinapant],Excess HSA synergy score,[1],235
Cc1ccc(NC(=O)c2ccc(CN3CCN(C)CC3)cc2)cc1Nc1nccc(-c2cccnc2)n1 [Imatinib] + CC[C@H](NC(=O)[C@H](C)NC)C(=O)N1C[C@@H](O)C[C@H]1Cc1c(-c2[nH]c3cc(F)ccc3c2C[C@@H]2C[C@H](O)CN2C(=O)[C@H](CC)NC(=O)[C@H](C)NC)[nH]c2cc(F)ccc12 [Birinapant],Excess HSA synergy score,[1],-103
Cc1c(-c2cccc3c(CCCOc4cccc5ccccc45)c(C(=O)O)n(Cc4cccnc4)c23)c(COc2ccc(N3CCN([S+](=O)([O-])N(C)C)CC3)cc2)nn1C + CC[C@H](NC(=O)[C@H](C)NC)C(=O)N1C[C@@H](O)C[C@H]1Cc1c(-c2[nH]c3cc(F)ccc3c2C[C@@H]2C[C@H](O)CN2C(=O)[C@H](CC)NC(=O)[C@H](C)NC)[nH]c2cc(F)ccc12 [Birinapant],Excess HSA synergy score,[1],51.7
CC(C)N(CC[C@H](c1ccccc1)c1cc(CO)ccc1O)C(C)C + CC[C@H](NC(=O)[C@H](C)NC)C(=O)N1C[C@@H](O)C[C@H]1Cc1c(-c2[nH]c3cc(F)ccc3c2C[C@@H]2C[C@H](O)CN2C(=O)[C@H](CC)NC(=O)[C@H](C)NC)[nH]c2cc(F)ccc12 [Birinapant],Excess HSA synergy score,[1],309
Nc1ccn([C@@H]2O[C@H](CO)[C@@H](O)[C@H]2O)c(=O)n1 [Cytidine] + CC[C@H](NC(=O)[C@H](C)NC)C(=O)N1C[C@@H](O)C[C@H]1Cc1c(-c2[nH]c3cc(F)ccc3c2C[C@@H]2C[C@H](O)CN2C(=O)[C@H](CC)NC(=O)[C@H](C)NC)[nH]c2cc(F)ccc12 [Birinapant],Excess HSA synergy score,[1],170
Cn1cc(-c2ccc3nnc(C(F)(F)c4ccc5ncccc5c4)n3n2)cn1 + CC[C@H](NC(=O)[C@H](C)NC)C(=O)N1C[C@@H](O)C[C@H]1Cc1c(-c2[nH]c3cc(F)ccc3c2C[C@@H]2C[C@H](O)CN2C(=O)[C@H](CC)NC(=O)[C@H](C)NC)[nH]c2cc(F)ccc12 [Birinapant],Excess HSA synergy score,[1],40.5
Cc1ccc(C(=O)Nc2cccc(C(F)(F)F)c2)cc1Nc1nc(-c2cccnc2)nc2c1cnn2C + CC[C@H](NC(=O)[C@H](C)NC)C(=O)N1C[C@@H](O)C[C@H]1Cc1c(-c2[nH]c3cc(F)ccc3c2C[C@@H]2C[C@H](O)CN2C(=O)[C@H](CC)NC(=O)[C@H](C)NC)[nH]c2cc(F)ccc12 [Birinapant],Excess HSA synergy score,[1],-71.3
Nc1ccn([C@@H]2CO[C@H](CO)O2)c(=O)n1 [Troxacitabine] + CC[C@H](NC(=O)[C@H](C)NC)C(=O)N1C[C@@H](O)C[C@H]1Cc1c(-c2[nH]c3cc(F)ccc3c2C[C@@H]2C[C@H](O)CN2C(=O)[C@H](CC)NC(=O)[C@H](C)NC)[nH]c2cc(F)ccc12 [Birinapant],Excess HSA synergy score,[1],152
Nc1ccccc1NC(=O)c1ccc(CNC(=O)OCc2cccnc2)cc1 [Entinostat] + CC[C@H](NC(=O)[C@H](C)NC)C(=O)N1C[C@@H](O)C[C@H]1Cc1c(-c2[nH]c3cc(F)ccc3c2C[C@@H]2C[C@H](O)CN2C(=O)[C@H](CC)NC(=O)[C@H](C)NC)[nH]c2cc(F)ccc12 [Birinapant],Excess HSA synergy score,[1],-296
